Assay results taken from PubChem BioAssay AID1159580 (chemical genetic matrix, 2015).
Values joined by “and” are separate entries in the source; they are usually repeats but may differ in a detail not shown here. Equal values may be shown once. The whole screen tested about 5,500 compounds, of which about 2,000 (36%) were called active. About 18% were inconclusive and are not listed. Rule as the data show it: active = normalized growth mostly below about 0.91 (no sharp cut-off); inconclusive = no clear call, values can overlap the other calls; inactive = mostly above about 0.92. The list shows a part of the results.

Assay: chemical genetic growth profiling, strain panel (AID 1159580);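 also: tested at 20 µM; growth read once vehicle control cultures reached saturation at 30 °C; 1 = growth at the plate median or of vehicle wells; lower values mean less growth of the strain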
Settings: S. cerevisiae deletion strains, growth OD

Measured: normalized growth

CCOc1ccc(C(=O)c2cc(O)c(OC)c(OC)c2O)cc1
inactive: locus YAL021C, strain ccr4, hits give low values 1 | locus YAL026C, strain drs2, hits give low values 0.941 | locus YAL030W, strain snc1, hits give low values 0.993 | locus YBL061C, strain skt5, hits give low values 0.998 | locus YBR009C, strain hhf1, hits give low values 0.938 | locus YBR021W, strain FUR4, hits give low values 1.06 | locus YBR023C, strain chs3, hits give low values 0.997 | locus YBR171W, strain sec66, hits give low values 0.981 | locus YBR229C, strain ROT2, hits give low values 1.01 | locus YBR231C, strain swc5, hits give low values 0.987 | locus YBR279W, strain paf1, hits give low values 1 | locus YCL011C, strain gbp2, hits give low values 0.998 | locus YCL016C, strain dcc1, hits give low values 1 | locus YCL029C, strain bik1, hits give low values 1.01 | locus YCL061C, strain MRC1, hits give low values 1 | locus YCL069W, strain vba3, hits give low values 0.997 | locus YCR088W, strain abp1, hits give low values 0.997 | locus YDL005C, strain med2, hits give low values 1.01 | locus YDL035C, strain GPR1, hits give low values 1.02 | locus YDL040C, strain nat1, hits give low values 1.01 | locus YDL074C, strain BRE1, hits give low values 1.11 | locus YDL101C, strain DUN1, hits give low values 1.01 | locus YDL134C, strain PPH21, hits give low values 1.01 | locus YDL185W, strain tfp1, hits give low values 1.01 | locus YDL192W, strain arf1, hits give low values 0.957 | locus YDR001C, strain nth1, hits give low values 0.999 | locus YDR069C, strain doa4, hits give low values 0.969 | locus YDR101C, strain arx1, hits give low values 1 | locus YDR150W, strain NUM1, hits give low values 1.01 | locus YDR159W, strain sac3, hits give low values 0.97 | locus YDR162C, strain NBP2, hits give low values 0.983 | locus YDR195W, strain ref2 1.05 | locus YDR297W, strain sur2, hits give low values 0.995 | locus YDR318W, strain mcm21, hits give low values 0.99 | locus YDR334W, strain swr1, hits give low values 0.987 | locus YDR335W, strain msn5, hits give low values 0.999 | locus YDR388W, hits give low values 1.02 | locus YDR502C, strain sam2, hits give low values 1.02 | locus YEL003W, strain gim4, hits give low values 0.986 | locus YEL037C, strain rad23, hits give low values 0.99 | locus YEL061C, strain CIN8 (second series), hits give low values 0.992 | locus YER015W, strain faa2, hits give low values 0.999 | locus YER016W, strain bim1, hits give low values 0.995 | locus YER110C, hits give low values 1.03 | locus YER111C, strain swi4, hits give low values 0.989 | locus YER155C, strain BEM2, hits give low values 0.995 | locus YER167W, strain BCK2, hits give low values 1 | locus YFR010W, strain ubp6, hits give low values 0.98 | locus YGL078C, strain dbp3, hits give low values 1.03 | locus YGL086W, strain mad1, hits give low values 0.964 | locus YGL167C, strain pmr1, hits give low values 1 | locus YGL173C, strain kem1, hits give low values 0.988 | locus YGL227W, strain vid30, hits give low values 1.01 | locus YGL240W, strain doc1, hits give low values 0.985 | locus YGL248W, strain PDE1, hits give low values 1.04 | locus YGL253W, strain hxk2, hits give low values 1.01 | locus YGR135W, strain pre9, hits give low values 1.01 | locus YGR252W, strain gcn5, hits give low values 1.03 | locus YHR013C, strain ard1, hits give low values 0.985 | locus YHR027C, strain rpn1, hits give low values 0.991 | locus YHR030C, strain SLT2, hits give low values 1 and 0.941 | locus YHR079C, strain IRE1 (second series), hits give low values 1.03 | locus YHR079C, strain IRE1, hits give low values 0.938 | locus YHR094C, strain hxt1, hits give low values 1.01 | locus YHR129C, strain ARP1, hits give low values 1.03 | locus YHR142W, strain chs7, hits give low values 0.931 | locus YHR200W, strain rpn10, hits give low values 1.02 | locus YIL066C, strain RNR3, hits give low values 1.03 | locus YIL073C, strain SPO22, hits give low values 1.01 | locus YIL125W, strain kgd1, hits give low values 0.995 | locus YIR030C, strain dcg1, hits give low values 1.01 | locus YJL092W, strain hpr5, hits give low values 1 | locus YJL095W, strain BCK1 (second series), hits give low values 0.938 | locus YJL095W, strain BCK1, hits give low values 1.05 and 0.949 | locus YJL115W, strain asf1, hits give low values 1 | locus YJL129C, strain trk1, hits give low values 0.955 | locus YJL134W, strain LCB3, hits give low values 0.994 | locus YJL154C, strain vps35, hits give low values 1 | locus YJL164C, strain tpk1, hits give low values 0.969 | locus YJL166W, strain qcr8, hits give low values 0.974 | locus YJL168C, strain set2, hits give low values 1.01 | locus YJL187C, strain SWE1 (second series), hits give low values 1.03 | locus YJL187C, strain SWE1, hits give low values 0.991 | locus YJR043C, strain POL32, hits give low values 1.06 | locus YJR066W, strain TOR1, hits give low values 0.882 | locus YJR075W, strain HOC1, hits give low values 1 | locus YKL009W, strain mrt4, hits give low values 1.02 | locus YKL068W, hits give low values 0.988 | locus YKL085W, strain MDH1 (second series), hits give low values 0.985 | locus YKL085W, strain MDH1, hits give low values 0.985 | locus YKL160W, strain elf1, hits give low values 0.966 | locus YKL190W, strain CNB1, hits give low values 1.01 | locus YKR001C, strain vps1, hits give low values 0.959 | locus YKR026C, strain gcn3, hits give low values 0.997 | locus YKR091W, strain srl3, hits give low values 0.999 | locus YLL001W, strain dnm1, hits give low values 0.989 | locus YLL026W, hits give low values 1.01 | locus YLL041C, strain sdh2, hits give low values 1 | locus YLR027C, strain aat2, hits give low values 0.99 | locus YLR039C, strain RIC1, hits give low values 0.871 | locus YLR058C, strain SHM2, hits give low values 1.03 | locus YLR102C, strain apc9, hits give low values 1.01 | locus YLR221C, strain rsa3, hits give low values 0.984 | locus YLR258W, strain gsy2, hits give low values 0.989 | locus YLR262C, strain YPT6, hits give low values 0.625 | locus YLR268W, strain sec22, hits give low values 0.974 | locus YLR330W, strain CHS5, hits give low values 1 | locus YLR342W, strain FKS1 (second series), hits give low values 0.952 | locus YLR342W, strain FKS1, hits give low values 0.995 | locus YLR357W, strain rsc2, hits give low values 1.02 | locus YLR370C, strain arc18, hits give low values 0.994 | locus YLR371W, strain rom2, hits give low values 0.963 | locus YLR384C, strain iki3, hits give low values 0.999 | locus YLR418C, strain cdc73, hits give low values 1.04 | locus YML016C, strain PPZ1, hits give low values 1.01 | locus YML032C, strain rad52, hits give low values 1.03 | locus YML120C, strain ndi1, hits give low values 0.986 | locus YML124C, strain tub3, hits give low values 1.01 | locus YMR058W, strain fet3, hits give low values 0.981 | locus YMR078C, strain ctf18, hits give low values 1.03 | locus YMR125W, strain sto1, hits give low values 1.01 | locus YMR129W, hits give low values 1 | locus YMR205C, strain PFK2, hits give low values 0.932 | locus YMR223W, strain ubp8, hits give low values 0.981 | locus YMR231W, strain pep5, hits give low values 0.999 | locus YMR263W, strain SAP30, hits give low values 0.997 | locus YMR307W, strain GAS1, hits give low values 0.929 | locus YNL067W, strain RPL9B, hits give low values 1 | locus YNL183C, strain NPR1, hits give low values 0.906 | locus YNL209W, strain ssb2, hits give low values 0.992 | locus YNL233W, strain BNI4, hits give low values 1 | locus YNL248C, strain rpa49, hits give low values 1 | locus YNL250W, strain rad50, hits give low values 1.06 | locus YNL271C, strain bni1, hits give low values 1.01 | locus YNL298W, strain CLA4, hits give low values 1.04 | locus YNL322C, strain KRE1 (second series), hits give low values 0.989 | locus YNR049C, strain mso1, hits give low values 1 | locus YNR052C, strain pop2, hits give low values 1.02 | locus YOL006C, strain TOP1, hits give low values 1.18 | locus YOL012C, strain htz1 1.11 | locus YOL147C, strain pex11, hits give low values 1.01 | locus YOR001W, strain rrp6, hits give low values 0.992 | locus YOR061W, strain CKA2, hits give low values 1.01 | locus YOR069W, strain VPS5, hits give low values 1 | locus YOR070C, strain gyp1, hits give low values 0.981 | locus YOR080W, strain dia2, hits give low values 1.01 | locus YOR083W, strain WHI5, hits give low values 0.977 | locus YOR106W, strain vam3, hits give low values 0.9 | locus YOR136W, strain idh2, hits give low values 1.01 | locus YOR144C, strain elg1, hits give low values 1.01 | locus YOR184W, strain ser1, hits give low values 1.01 | locus YOR231W, strain MKK1, hits give low values 0.948 | locus YOR265W, strain rbl2, hits give low values 0.988 | locus YOR270C, strain vph1, hits give low values 0.903 | locus YOR290C, strain snf2, hits give low values 0.979 | locus YOR316C, strain cot1, hits give low values 1.03 | locus YPL078C, strain atp4, hits give low values 0.994 | locus YPL106C, strain sse1, hits give low values 1.04 | locus YPL240C, strain hsp82, hits give low values 0.991 | locus YPL241C, strain CIN2, hits give low values 1.01 | locus YPL256C, strain CLN2, hits give low values 0.934 | locus YPR119W, strain clb2, hits give low values 1.02 | locus YPR141C, strain kar3, hits give low values 1 | locus YPR163C, strain tif3, hits give low values 0.953 | locus YPR167C, strain met16, hits give low values 1.02 | strain wtn01, hits give low values 0.992
active: locus YDR137W, strain rgp1, hits give low values 0.79 | locus YDR392W, strain spt3, hits give low values 0.455 | locus YER155C, strain BEM2 (second series), hits give low values 0.734 | locus YLR113W, strain HOG1, hits give low values 0.844 | locus YLR262C, strain YPT6 (second series), hits give low values 0.341 | locus YLR320W, strain mms22, hits give low values 0.852 | locus YNL071W, strain lat1, hits give low values 0.626 | locus YNL307C, strain MCK1, hits give low values 0.858 | locus YPL051W, strain arl3, hits give low values 0.891
